Reference: PubChem BioAssay (EPA / NIEHS)
Several values for one entry are separate records, joined by “and”; a condition that tells them apart may be missing. Equal values may be shown once. More than one record can exist for a structure, and the calls need not agree. Activity calls are given as the source filed them. The calls were made as follows: active = hit-call score of the fitted dose curve at least 0.9, where 1 is the maximum; inactive = score below 0.9.

These molecules were tested against Nuclear respiratory factor 1 (Homo sapiens) (UniProt Q16656) (assay: ATG_NRF1_CIS: Attagene CIS-FACTORIAL HepG2 Assay for human Nuclear Respiratory Factor 1 (NRF1) Orphan Gene (AID 2282987)). Details: HepG2 NRF1 cis-element reporter, Attagene multiplex; actives raise or lower the signal.
Experimental: ATG_CIS is a cell-based, multiplexed-readout assay that uses HepG2, a human liver cell line, with measurements taken at 24 hours after chemical dosing in a 24-well plate.ATG_NRF1_CIS is one of 52 assay component(s) measured or calculated from the ATG_CIS assay. It is designed to make measurements of mRNA induction, a form of inducible reporter, as detected with fluorescence intensity signals by Reverse transcription polymerase chain reaction (RT-PCR) and Capillary electrophoresis technology.Data from the assay component ATG_NRF1_CIS was analyzed into 1 assay endpoint. This assay endpoint, ATG_NRF1_CIS, was analyzed with bidirectional fitting relative to DMSO as the negative control and baseline of activity. Using a type of inducible reporter, measures of mRNA for gain or loss-of-signal activity can be used to understand the reporter gene at the transcription factor-level as they relate to the gene NRF1. Furthermore, this assay endpoint can be referred to as a primary readout, because this assay has produced multiple assay endpoints where this one serves a reporter gene function. To generalize the intended target to other relatable targets, this assay endpoint is annotated to the dna binding intended target family, where the subfamily is nuclear respiratory factors.
Human liver HepG2 cells are transiently transfected with multiple reporter transcription units (MRTUs) in 6-well plates using FuGene 6 reagent (Roche; 3 ml FuGene/1 mg DNA). The MRTU constructs are regulated by a cis-regulating element (promoter). […] A major difference between the CIS and TRANS system is that in CIS activities of endogenous TFs are measured, whereas the TRANS assay evaluates changes in activities of exogenous, chimeric NR-Gal4 proteins. […] At the end of 24 hour incubation, total RNA was isolated using TriZol reagent (Invitrogen). The isolated RNA is then reverse-transcribed using oligo(dT) primer and Mo-MLV reverse transcriptase (Invitrogen) with DNAse I (Ambion) treatment for 30 min. The one-tenth of the produced cDNA was amplified by PCR using Taq DNA polymerase (Invitrogen) and two reporter sequence-specific primers. The PCR products were fluorescently labeled by primer extension with 6-arboxyfluorescein (6-FAM) 5'-labeled reporter sequence-specific primer (2 min at 95 C, 20 s at 68 C and 10 min at 72 C) and these products were digested with 5U of HpaI (New England Biolabs) for 2h at 37 C. The fragments were purified using Qiaquick PCR columns (Qiagen), analyzed on an ABI 3130xL genetic analyzer (Applied Biosystems) with peak positions identified by using a set of X-rhodamine (ROX)-labeled MapMarker1000 molecular weight standards (BioVentures). The raw capillary electrophoresis data was processed using Attagraph software (Attagene).

Sequence of Nuclear respiratory factor 1 (Homo sapiens) (Q16656 whole entry, looked up): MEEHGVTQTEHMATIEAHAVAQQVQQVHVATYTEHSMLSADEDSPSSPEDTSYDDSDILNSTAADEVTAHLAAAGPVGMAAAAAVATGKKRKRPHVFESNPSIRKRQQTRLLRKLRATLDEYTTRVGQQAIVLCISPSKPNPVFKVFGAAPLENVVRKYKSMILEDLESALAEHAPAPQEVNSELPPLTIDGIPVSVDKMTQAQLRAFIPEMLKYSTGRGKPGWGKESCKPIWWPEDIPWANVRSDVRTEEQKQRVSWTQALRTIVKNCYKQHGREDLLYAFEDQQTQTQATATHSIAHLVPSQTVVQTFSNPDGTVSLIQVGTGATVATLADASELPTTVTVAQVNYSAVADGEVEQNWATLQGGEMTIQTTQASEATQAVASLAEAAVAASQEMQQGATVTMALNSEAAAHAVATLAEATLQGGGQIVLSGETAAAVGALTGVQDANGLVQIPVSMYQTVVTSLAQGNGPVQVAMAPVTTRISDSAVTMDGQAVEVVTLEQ

Structure (SMILES) | outcome | AC50
CC(C)(C)c1ccc(S)cc1 | inactive | 
C[C@]12CC[C@@H]3c4ccc(O)cc4CC[C@H]3[C@@H]1CC[C@@H]2O | inactive | 
CCOC(=O)C(=O)OCC | inactive | 
C=CC(C)CCCC(C)(C)O (stereo not given) | inactive | 
CC(=O)OC(C)(C)C1CC=C(C)CC1 (stereo not given) | inactive | 
O=C1OCc2ccccc21 | inactive | 
CC1=CC(O)CC(C)(C)C1 (stereo not given) | inactive | 
NCCN1CCNCC1 | inactive | 
Cc1ccc(C(C)(C)O)cc1 | inactive | 
CC(C)C(=O)c1ccccc1 | inactive | 
c1coc(CNc2ncnc3nc[nH]c23)c1 | inactive | 
CCCCCCCCSCc1cc(C)c(O)c(CSCCCCCCCC)c1 | inactive | 
CCCCOCCOC(=O)c1ccccc1C(=O)OCCOCCCC | inactive | 
O=c1cc(-c2ccc(O)cc2)oc2cc(O)cc(O)c12 | inactive | 
CCCCCC#CC(=O)OC | inactive | 
CC(C)COC(=O)c1ccccc1O | inactive | 
C[N+](C)(C)CCO | inactive | 
CC(C)N(c1ccccc1)C(C)C | inactive | 
CC(C)COC(=O)c1ccccc1 | inactive | 
[Cl][Dy]([Cl])[Cl] | inactive | 

Structure (SMILES) | outcome | AC50
CC(=O)CCC=C(C)CCC=C(C)C | inactive | 
CCCC[N+](C)(CCCC)CCCC | inactive | 
CCC(C)(C)C1CCC(=O)CC1 | inactive | 
CCO[Si](CCC#N)(OCC)OCC | inactive | 
CCCCCCCCCCCCOC(C)=O | inactive | 
CCCC(O)C(CC)CO (stereo not given) | inactive | 
CCCO | inactive | 
CC1COC(=O)O1 (stereo not given) | inactive | 
CCOC(=O)CC1(C)OCC(C)O1 (stereo not given) | inactive | 
CCCCN(CCCC)CCCCCCN(CCCC)CCCC | inactive | 
ClCCOCCOCCCl | inactive | 
O=C(c1ccc(OCCN2CCCCC2)cc1)c1c(-c2ccc(O)cc2)sc2cc(O)ccc12 | inactive | 19.6 µM (active) and 17.7 µM (active)
Cc1cc(O)c(C)c(C)c1O | inactive | 
FC(F)(F)c1ccc(Cl)c(Cl)c1 | inactive | 
O=S(=O)(O)CCCN1CCOCC1 | inactive | 
C=C1CC[C@H]2O[C@]2(C)CC[C@@H]2[C@@H]1CC2(C)C | inactive | 
c1ccc(OCCOc2ccccc2)cc1 | inactive | 
CCC(C)(CCCC(C)C)OC(C)=O (stereo not given) | inactive | 
CCCCCC1C(=O)CCC1CC(=O)OC (stereo not given) | inactive | 
